Source: PubChem (National Center for Advancing Translational Sciences (NCATS))
A selection: hits, their analogues and other compounds. The true share with any hit is near 2.4%.
D2 PAM-1 = potentiates the human D2 dopamine receptor allosterically. P14416. DiscoveRx D2 beta-arrestin cells, luminescence, 90 min; 100% = 57 uM dopamine signal. potentiation, % (no concentration beside the values). 0.23% of 360,000 active. AID 624464; in the data active = potentiation above about 50%; inconclusive = mostly about 30% to 49%
Target sequence (P14416 whole entry, looked up): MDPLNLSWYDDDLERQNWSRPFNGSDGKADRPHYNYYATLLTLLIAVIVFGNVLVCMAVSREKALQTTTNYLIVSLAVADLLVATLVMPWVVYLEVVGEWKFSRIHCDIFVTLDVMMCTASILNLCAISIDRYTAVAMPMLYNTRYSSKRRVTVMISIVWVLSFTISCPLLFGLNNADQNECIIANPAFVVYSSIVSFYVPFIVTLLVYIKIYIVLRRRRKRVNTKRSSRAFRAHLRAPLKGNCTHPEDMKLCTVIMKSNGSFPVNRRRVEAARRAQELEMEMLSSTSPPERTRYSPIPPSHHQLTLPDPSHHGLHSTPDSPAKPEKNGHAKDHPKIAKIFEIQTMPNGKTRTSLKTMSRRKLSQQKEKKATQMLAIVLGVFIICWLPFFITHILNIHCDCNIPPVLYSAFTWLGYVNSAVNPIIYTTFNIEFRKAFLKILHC
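D2 cells co-treated with compound plus 50 nM dopamine (EC20) for 90 min at 37 deg C to detect potentiation. Beta-arrestin recruitment was read as enzyme-fragment luminescence after 1 h at ambient temperature. Full response was set by 57 uM dopamine.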
D2 antag = D2 dopamine receptor (human) antagonism | P14416 | HEK293 TREx D2 cells, calcium flux, dopamine EC80 | inhibition, % at 10 µM | 2% of 340,000 active | AID 485344; in the data active = inhibition above about 30%; inactive = below that, where a call was filed
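Tetracycline-induced HEK293 TREx cells expressing D2 receptor forced-coupled to calcium signalling, loaded with no-wash calcium dye. Compounds added and calcium flux read 180 s, then dopamine added at EC80 and read a further 180 s.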
D2 ag-1 = human D2 receptor agonism in beta-arrestin assay | 0.084% of 360,000 active | P14416 | DiscoveRx PathHunter D2 beta-arrestin, luminescence, 90 min; 100% = 57 uM dopamine signal | activation, % (concentration not given with the values) | AID 624465; in the data active = activation above about 40%; inconclusive = between about 15% and that limit
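Agonist mode: compounds alone added to overnight-plated D2 PathHunter cells for 90 min at 37 C, with 57 uM final dopamine (EC100) defining full response. Beta-arrestin recruitment detected by chemiluminescent reagent, read after 1 h at ambient temperature.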
D2 ag-2 = agonists of human D2 dopamine receptor. activation, % at 2 µM. 0.53% of 340,000 active. P14416. HEK293 T-REx D2 cells, calcium flux agonist mode;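 active = activation over 3 SD above normal in the single-dose calcium agonist read, cut at about 30% in these data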
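Tetracycline-induced HEK293 Trex cells with D2 receptor force-coupled to calcium signaling, plated overnight at 30 C and loaded with no-wash calcium dye. Calcium flux read kinetically for 180 s after compound addition; responses flag agonists.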
D2 PAM-2 = D2 dopamine receptor (human) potentiation | HEK293 T-REx D2, calcium flux, EC20 dopamine potentiation | potentiation, % at 10 µM | 0.34% of 340,000 active;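 active = potentiation over 3 SD above the plate norm, cut at about 30% in these data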
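Tetracycline-induced HEK293 T-REx cells force-coupled to calcium signalling expressed D2; compounds were pin-added after a 10 s baseline, read kinetically 180 s, then an EC20 dopamine challenge followed with a further 180 s calcium read.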
Of the large screens only hits and unclear results are named; the others gave an inactive call.

Cc1ccc(Cc2nc3ccccc3nc2SCC(=O)Nc2ccc3c(c2)OCO3)cc1	none (no result: D2 PAM-1, D2 antag, D2 ag-1)
CCN1CCN(c2sc(S(=O)(=O)CC)nc2S(=O)(=O)c2ccc(C)cc2)CC1	none (no result: D2 antag, D2 ag-2, D2 PAM-2)
O=C(c1ccccc1)N1CCC(CC2CC(c3cccc(Br)c3)=NO2)(C(=O)NCC2CCCCC2)CC1 (centres undefined)	D2 antag 31
Cc1ccc(S(=O)(=O)N2CCOCC2)cc1NC(=O)CNCc1ccccc1Cl	D2 ag-2 39
O=C(O)c1cccc(N/N=C/c2cccc3ccccc23)c1	D2 PAM-2 47
CC(=O)c1c(C)[nH]c(C(=O)N(C)CC(=O)Nc2ccc(Cl)c(C(F)(F)F)c2)c1C	D2 antag 39.3
Fc1ccccc1N1CCN(C2CCCN(Cc3cccc(C(F)(F)F)c3)C2)CC1 (centres undefined)	D2 antag 55
Cc1ccc2c(n1)sc1c(=O)n(-c3cccc(C(F)(F)F)c3)nnc12	none (no result: D2 PAM-1, D2 antag, D2 ag-1, D2 PAM-2)
Cc1cccc(OCC(=O)O/N=C(\N)Cc2ccc(Cl)cc2)c1	D2 PAM-2 33
CCC(C)(C)n1nnnc1C(c1ccccc1)N1CCc2ccccc2C1 (centres undefined)	none
CC(=O)Nc1ccc(N2C(=O)c3cccc4c(O)ccc(c34)C2=O)cc1	D2 ag-2 64
O=C(Cn1cc2c(n1)CCCC2)Nc1cc(C(F)(F)F)ccc1Cl	none (no result: D2 PAM-1, D2 antag, D2 ag-1)
CC1CCCN(CCOc2ccc(Br)cc2)C1 (centres undefined)	D2 antag 63
Cc1cccc(/C=C2/Sc3ccc(C(=O)N4CCOCC4)cc3NC2=O)c1	none
Cc1cccc(NC(=O)CN(C)CC(=O)NC(c2ccccc2)c2ccccc2)c1C	D2 antag 33
CCCCn1c(=O)c(C(=O)OCC)c(O)c2ccccc21	D2 antag 38.4
COc1ccccc1N1CCN(C2CCCN(C(=O)c3cc(C)oc3C)C2)CC1 (centres undefined)	none
CCOC(=O)c1c(C)cccc1OCC(N)=O	D2 PAM-2 64
Cc1cccc(N(C(=O)c2sc(C)nc2C)C(C(=O)NCc2ccco2)c2ccccc2)c1 (centres undefined)	D2 antag 45
CN(c1ccc(OCC(=O)N2CCOCC2)cc1)S(=O)(=O)c1ccc(Cl)cc1	D2 antag 35.4
CN1CCC(N(C)S(=O)(=O)c2ccc(F)cc2F)CC1	D2 antag 32.8
CCc1cc2ccc(C)cc2nc1SCC(=O)c1ccc(NC(C)=O)cc1	none
COc1cc(NC(=O)CN(C)S(=O)(=O)c2ccc3[nH]c4c(c3c2)CCCC4)cc(OC)c1OC	none (no result: D2 PAM-1, D2 antag, D2 ag-1)
CN(Cc1ccccc1)C(=O)c1ccc(NC(=O)c2ccccc2)cc1	D2 PAM-2 36.9
CCN(C(=O)CCS(=O)(=O)c1cc2[nH]c(=O)c(=O)[nH]c2cc1C)c1ccccc1	none (no result: D2 PAM-1, D2 antag, D2 ag-1)
COc1ccc(OC)c(NC(=O)C2CCCN(S(=O)(=O)c3ccc4[nH]c(=O)ccc4c3)C2)c1 (centres undefined)	none (no result: D2 PAM-1, D2 antag, D2 ag-1)
O=C(c1ccc(F)cc1)C1CCN(CCn2c(=O)[nH]c3ccccc3c2=O)CC1	D2 antag 58.4
Fc1cccc(Cl)c1Cn1c(-c2cccs2)nc2ccccc21	none (no result: D2 PAM-1, D2 antag, D2 ag-1)
COc1ccccc1C(C)NCC(=O)NCc1ccc(C)cc1 (centres undefined)	D2 antag 37.2
CCCN(C(=O)c1sc2nc3n(c(=O)c2c1C)CCCC3)c1ccccc1C	none (no result: D2 PAM-1, D2 antag, D2 ag-1)
CN(CCNC(=O)C1CCC(=O)N(Cc2cccc(F)c2)C1)CCc1ccccc1 (centres undefined)	none
CC1C2CC(C/C2=N/NC(=O)c2cccs2)C1(C)C (centres undefined)	none
CCOC(=O)c1cc(-c2ccccc2)n(CCC(=O)Nc2ccc(C(F)(F)F)cc2)c1C	none (no result: D2 PAM-1, D2 antag, D2 ag-1)
COc1ccccc1/C=C/C(=O)OCC(=O)Nc1ccc2c(c1)OCCO2	none
CSc1ccc(OC2CCN(Cc3ccccc3)CC2)cc1	D2 antag 30.6
Cc1ccc(NC(=O)CN(C)C(=O)CSc2ncc(C(F)(F)F)cc2Cl)cc1	D2 antag 93
COc1ccc(NC(=O)c2ccc(-n3cncn3)c([N+](=O)[O-])c2)cc1OC	D2 antag 35.3
COCC(C)NC(=O)CCS(=O)(=O)c1nc(-c2ccc(OC)cc2)cc(C(F)(F)F)n1 (centres undefined)	D2 PAM-2 39.2
Cc1ccc(OC(=O)c2cc(-c3ccc4c(c3)OCCO4)on2)c(C)c1	none (no result: D2 PAM-1, D2 antag, D2 ag-1)
Cc1ccc(-c2nnn(CC(=O)NCCc3ccc4c(c3)OCO4)n2)cc1	D2 antag 30.9
CCOc1cc(CNC(=O)Cn2ncn3c(cc4cc(F)ccc43)c2=O)cc(OCC)c1OCC	none (no result: D2 PAM-1, D2 antag, D2 ag-1)
COC(C[C@H](O)C[C@H](O)[C@H](C)OCc1ccccc1)OC	D2 antag 38
COc1ccccc1CN1CCN(Cc2ccc3ccccc3c2)CC1	D2 antag 68
CCc1ccc(NC(=O)C(=O)NCCc2sc(-c3ccc(C)cc3)nc2C)cc1	none (no result: D2 PAM-1, D2 antag, D2 ag-1)
COc1ccccc1NS(=O)(=O)c1cccc2cccnc12	D2 antag 31
Cc1ccccc1CC(=O)NC1CCN(Cc2ccccc2)CC1	D2 antag 56
CCCCC(=NCCc1c(C)[nH]c2ccc(OC)cc12)C1=C(O)CC(c2ccccc2)CC1=O (centres undefined)	D2 PAM-2 32.6
O=C(N/N=C/c1cn(-c2ccccc2)nc1-c1cc2ccccc2o1)c1ccccc1Br	none
CC(C)CN(c1ccccc1)S(=O)(=O)c1nnc(NC(=O)c2ccco2)s1	D2 antag 68
CC(C)(C)NCC(O)COc1ccccc1C(C)(C)C (centres undefined)	none
CCn1cc(C(=O)NCc2ccccc2Cl)c(=O)c2cc(S(=O)(=O)N3CCc4ccccc4C3)ccc21	none (no result: D2 PAM-1, D2 antag, D2 ag-1)
CC(C)Oc1ccc(CNS(=O)(=O)c2ccc3c(c2)C(C)(C)C(=O)N3C)cc1	none (no result: D2 PAM-1, D2 antag, D2 ag-1)
Cc1ccccc1NC(=S)NC1CCN(Cc2ccccc2)CC1	D2 antag 78
Cc1nn(CC(=O)NCc2ccc(N(C)C)cc2)c(=O)c2c(C)n(-c3ccc(Cl)cc3)nc12	none (no result: D2 PAM-1, D2 antag, D2 ag-1)
Cc1ccc(C)c(NC(=O)CN2C(=O)NC(CCc3ccccc3)C2=O)c1 (centres undefined)	none (no result: D2 antag, D2 ag-2, D2 PAM-2)
COc1ccc(C(=O)Nc2ccc3nc(SCC(=O)N(C)c4ccccc4)sc3c2)cc1	none (no result: D2 PAM-1, D2 antag, D2 ag-1, D2 ag-2)
C=CCn1c(COc2ccccc2)nnc1SC(C)C(=O)N/N=C/c1cc(Cl)ccc1O (centres undefined)	D2 PAM-1 58
Cc1ccccc1NC(=O)CC1SCCNC1=O (centres undefined)	D2 antag 45.0
O=C(NCc1cccc(CNC(=O)C(=O)NCC2CCCO2)c1)C(=O)NCC1CCCO1 (centres undefined)	D2 antag 30
Cc1cc(C)c(Cn2c(=O)n(CCCC(=O)NCc3ccc4c(c3)OCO4)c(=O)c3sccc32)c(C)c1	none (no result: D2 PAM-1, D2 antag, D2 ag-1, D2 ag-2)
COc1ccc(Cn2c(C(=O)O)c(CNCc3ccco3)c3ccc(OC)cc32)cc1	none (no result: D2 PAM-1, D2 antag, D2 ag-1)
COc1ccc(Cl)cc1NC(=O)NCCn1c(=O)oc2ccc(C)cc21	none (no result: D2 PAM-1, D2 antag, D2 ag-1)
CN(C)CCNc1ncnc2oc(-c3ccccc3)c(-c3ccccc3)c12	none
